# Results as given in article PMC5540273 (PLoS ONE, 2017).
# Where “and” joins values, the source holds several entries; their conditions need not be identical. Equal values may be shown once. Read-outs that look alike come from different tables or passages of the source.
# Legend:
# [1] = test system: KIT-autoinhibited; settings: concentration: 1 μM, replicates: in singlicate; n = 1
# [2] = test system: KIT; settings: concentration: 1 μM, replicates: in singlicate, n = 1
# [3] = test system: LATS1; settings: concentration: 1 μM, replicates: in singlicate, n = 1
# [4] = test system: LATS2; settings: concentration: 1 μM, replicates: in singlicate, n = 1
# [5] = test system: LCK; settings: concentration: 1 μM, replicates: in singlicate; n = 1
# [6] = test system: LIMK1; settings: concentration: 1 μM, replicates: in singlicate, n = 1
# [7] = test system: LIMK2; settings: concentration: 1 μM, replicates: in singlicate; n = 1
# [8] = test system: T1, LKB1; settings: concentration: 1 μM, replicates: in singlicate, n = 1
# T1 construct: gene STK11
# [9] = test system: T2, LOK; settings: concentration: 1 μM, replicates: in singlicate, n = 1
# T2 construct: gene STK10
# [10] = test system: LRRK2; settings: concentration: 1 μM, replicates: in singlicate; n = 1
# [11] = test system: LTK; settings: concentration: 1 μM, replicates: in singlicate, n = 1
# [12] = test system: LYN; settings: concentration: 1 μM, replicates: in singlicate; n = 1
# [13] = test system: T3, LZK; settings: concentration: 1 μM, replicates: in singlicate, n = 1
# T3 construct: gene MAP3K13
# [14] = test system: MAK; settings: concentration: 1 μM, replicates: in singlicate, n = 1
# [15] = test system: MAP3K15; settings: concentration: 1 μM, replicates: in singlicate; n = 1
# [16] = test system: MAP3K1; settings: concentration: 1 μM, replicates: in singlicate, n = 1
# [17] = test system: MAP3K2; settings: concentration: 1 μM, replicates: in singlicate, n = 1
# [18] = test system: MAP3K3; settings: concentration: 1 μM, replicates: in singlicate; n = 1
# [19] = test system: MAP3K4; settings: concentration: 1 μM, replicates: in singlicate, n = 1
# [20] = test system: MAP4K2; settings: concentration: 1 μM, replicates: in singlicate; n = 1
# 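Further: KINOMEscan kinase panel screen.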
smiles,measurement,setting,value
CN1c2ccc(CNc3ccc(F)cc3)cc2-c2c(cnn2C)S1(=O)=O,%Inh,[1],15%
same,%Inh,[2],0%
same,%Inh,[3],0%
same,%Inh,[4],0%
same,%Inh,[5],7%
same,%Inh,[6],0%
same,%Inh,[7],0%
same,%Inh,[8],8%
same,%Inh,[9],0%
same,%Inh,[10],0%
same,%Inh,[11],0%
same,%Inh,[12],3%
same,%Inh,[13],0%
same,%Inh,[14],3%
same,%Inh,[15],0%
same,%Inh,[16],0%
same,%Inh,[17],11%
same,%Inh,[18],25%
same,%Inh,[19],12%
same,%Inh,[20],0%
N#Cc1ccc(-c2cc(-c3c[nH]nc3-c3ccccn3)ccn2)cc1 [GW693028],%Inh,[1],5%
same,%Inh,[2],6%
same,%Inh,[3],0%
same,%Inh,[4],0%
same,%Inh,[5],0%
same,%Inh,[6],16%
same,%Inh,[7],3%
same,%Inh,[8],0%
same,%Inh,[9],0%
same,%Inh,[10],44%
same,%Inh,[11],0%
same,%Inh,[12],0%
same,%Inh,[13],0%
same,%Inh,[14],21%
same,%Inh,[15],0%
same,%Inh,[16],6%
same,%Inh,[17],0%
same,%Inh,[18],0%
same,%Inh,[19],24%
same,%Inh,[20],0%
O=C(NOCC1CC1)c1ccc(F)c(F)c1Nc1ccc(I)cc1Cl,%Inh,[1],0%
same,%Inh,[2],0%
same,%Inh,[3],0%
same,%Inh,[4],7%
same,%Inh,[5],0%
same,%Inh,[6],0%
same,%Inh,[7],0%
same,%Inh,[8],0%
same,%Inh,[9],0%
same,%Inh,[10],0%
same,%Inh,[11],0%
same,%Inh,[12],0%
same,%Inh,[13],0%
same,%Inh,[14],0%
same,%Inh,[15],0%
same,%Inh,[16],0%
same,%Inh,[17],0%
same,%Inh,[18],0%
same,%Inh,[19],0%
same,%Inh,[20],0%
Cn1ccc2ncnc(Oc3ccc(NC(=O)Nc4ccncc4)c(Cl)c3)c21,%Inh,[1],0%
same,%Inh,[2],74%
same,%Inh,[3],0%
same,%Inh,[4],0%
same,%Inh,[5],0%
same,%Inh,[6],0%
same,%Inh,[7],0%
same,%Inh,[8],13%
same,%Inh,[9],14%
same,%Inh,[10],0%
same,%Inh,[11],0%
same,%Inh,[12],0%
same,%Inh,[13],0%
same,%Inh,[14],10%
same,%Inh,[15],0%
same,%Inh,[16],0%
same,%Inh,[17],0%
same,%Inh,[18],0%
same,%Inh,[19],0%
same,%Inh,[20],0%
CC(C)(CN)c1nc(-c2ccc(Cl)c(O)c2)c(-c2ccncc2)[nH]1.O=C(O)C(F)(F)F [SB-477794],%Inh,[1],0%
same,%Inh,[2]; 1 µM,66% and 58%
same,%Inh,[3]; 1 µM,7% and 39%
same,%Inh,[4]; 1 µM,86% and 89%
same,%Inh,[5],99.2%
same,%Inh,[6]; 1 µM,0% and 2%
same,%Inh,[7],0%
same,%Inh,[8]; 1 µM,0% and 31%
same,%Inh,[9]; 1 µM,99.1% and 98.2%
same,%Inh,[10],0%
same,%Inh,[11]; 1 µM,18% and 30%
same,%Inh,[12],91.1%
same,%Inh,[13]; 1 µM,49% and 47%
same,%Inh,[14]; 1 µM,41% and 0%
same,%Inh,[15],0%
same,%Inh,[16]; 1 µM,22% and 7%
same,%Inh,[17]; 1 µM,43% and 35%
same,%Inh,[18],0%
same,%Inh,[19]; 1 µM,0% and 13%
same,%Inh,[20],0%
NS(=O)(=O)c1cccc(-c2ccc3ncc(N4CCOCC4)nc3c2)c1 [GSK1535721],%Inh,[1],15%
same,%Inh,[2],14%
same,%Inh,[3],0%
same,%Inh,[4],9%
same,%Inh,[5],0%
same,%Inh,[6],0%
same,%Inh,[7],15%
same,%Inh,[8],3%
same,%Inh,[9],0%
same,%Inh,[10],0%
same,%Inh,[11],8%
same,%Inh,[12],0%
same,%Inh,[13],23%
same,%Inh,[14],8%
same,%Inh,[15],0%
same,%Inh,[16],0%
same,%Inh,[17],0%
same,%Inh,[18],0%
same,%Inh,[19],0%
same,%Inh,[20],4%
CC(C)Oc1ccc2c(-c3ccnc(Nc4ccc(N5CCN(C)CC5)cc4)n3)cnn2n1 [GW696155],%Inh,[1],43%
same,%Inh,[2],91.1%
same,%Inh,[3],0%
same,%Inh,[4],43%
same,%Inh,[5],92.6%
same,%Inh,[6],85%
same,%Inh,[7],100%
same,%Inh,[8],73%
same,%Inh,[9],0%
same,%Inh,[10],27%
same,%Inh,[11],0%
same,%Inh,[12],34%
same,%Inh,[13],10%
same,%Inh,[14],0%
same,%Inh,[15],11%
same,%Inh,[16],39%
same,%Inh,[17],83%
same,%Inh,[18],67%
same,%Inh,[19],74%
same,%Inh,[20],28%
O=C1NC(=O)C(N2CCc3ccccc32)=C1c1cccc(Cl)c1 [SB-408010],%Inh,[1],0%
same,%Inh,[2],13%
same,%Inh,[3],0%
same,%Inh,[4],10%
same,%Inh,[5],10%
same,%Inh,[6],0%
same,%Inh,[7],0%
same,%Inh,[8],0%
same,%Inh,[9],0%
same,%Inh,[10],9%
same,%Inh,[11],5%
same,%Inh,[12],7%
same,%Inh,[13],12%
same,%Inh,[14],37%
same,%Inh,[15],1%
same,%Inh,[16],26%
same,%Inh,[17],0%
same,%Inh,[18],22%
same,%Inh,[19],9%
same,%Inh,[20],0%
O=C(Nc1n[nH]c2cc(-c3cccc(F)c3)ccc12)C1CC1 [SB-735464],%Inh,[1],1%
same,%Inh,[2],33%
same,%Inh,[3],0%
same,%Inh,[4],18%
same,%Inh,[5],3%
same,%Inh,[6],0%
same,%Inh,[7],0%
same,%Inh,[8],0%
same,%Inh,[9],6%
same,%Inh,[10],0%
same,%Inh,[11],0%
same,%Inh,[12],9%
same,%Inh,[13],2%
same,%Inh,[14],3%
same,%Inh,[15],48%
same,%Inh,[16],22%
same,%Inh,[17],5%
same,%Inh,[18],10%
same,%Inh,[19],24%
same,%Inh,[20],6%
